Sampled rows, rich in hits. Any-hit rate of the full collection: about 12%.
JMJD2A Tudor inh: blocks the human JMJD2A Tudor domain | O75164 | AlphaScreen JMJD2A-Tudor / H3K4me3 peptide binding | Potency, µM (top dose mostly 114 µM), for inactives: top-dose activity change, negative = inhibition, usual class: inhibitors | 4.4% of 390,000 active; further: on the % scale 0 is the no-effect control and ±100 the full control effect; nearly all actives have a fitted effect of over 50% in size
Sfp PPTase inh: blocks B. subtilis Sfp PPTase activity; Q9F4F7; Biochemical Sfp PPTase activity, qHTS; Potency, µM, inactives show largest response in the series, negative = inhibition, most hits filed as inhibitors; 3.5% of 310,000 active;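 further: the enzyme is Sfp with the accession as filed and its product quenches rhodamine fluorescence; 0% = enzyme reaction without inhibitor and -100% = no enzyme wells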
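Buffer: 50 mM Hepes-Na pH 7.6, 10 mM MgCl2, 0.01% Nonidet P-40, 0.01% BSA. Enzyme 15 nM, pre-exposed to compound 15 min; substrates then added and fluorescence change tracked over 30 min.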
BAZ2B block: blocks human BAZ2B; AlphaScreen BAZ2B-H3K14Ac peptide displacement; Potency, µM (titrated, usually from 114 µM), for the others: at the highest dose activity change, negative = inhibition, most hits filed as inhibitors; 4.4% of 360,000 active; AID 504333; further: on the % scale 0 is the no-effect control and ±100 the full control effect; nearly all actives have a fitted effect of over 60% in size
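Multi-concentration screen (max 110 uM) measuring displacement of acetylated histone H3 peptide from BAZ2B by AlphaScreen, using 50 nM protein, 50 nM peptide and 10 ug/mL streptavidin donor plus Ni-chelate acceptor beads.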
G9a block: inhibitors of human histone lysine methyltransferase G9a; Q96KQ7; G9a H3K9 monomethylation, AlphaScreen, 2 h; Potency, µM (highest dose often 102 µM), inactives show at the top dose activity, negative = inhibition, most hits filed as inhibitors; 8.8% of 350,000 active; AID 504332; further: on the % scale 0 is the no-effect control and ±100 the full control effect; nearly all actives have a fitted effect of over 75% in size
Target sequence (Q96KQ7 913-1193 limits assumed): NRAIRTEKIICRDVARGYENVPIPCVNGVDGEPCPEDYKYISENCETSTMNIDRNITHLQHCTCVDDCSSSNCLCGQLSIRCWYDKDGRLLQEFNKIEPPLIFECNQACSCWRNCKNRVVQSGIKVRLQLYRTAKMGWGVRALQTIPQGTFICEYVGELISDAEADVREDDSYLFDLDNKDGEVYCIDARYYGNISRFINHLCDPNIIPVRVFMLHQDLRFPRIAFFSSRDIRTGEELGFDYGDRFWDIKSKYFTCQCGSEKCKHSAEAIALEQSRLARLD
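Using a bead-based AlphaScreen, monomethylated H3K9 product from 2 h room-temperature reactions (G9a 20 nM, peptide 500 nM, SAM 20 uM) was detected with 0.5 ug/mL rabbit anti-H3K9me1 antibody.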
L3MBTL1 block: inhibitors of human L3MBTL1; Q9Y468; AlphaScreen L3MBTL1–H3K9me1 peptide binding; Potency, µM (doses to about 57.1 µM), for the others: at the highest dose activity, negative = inhibition, usual class: inhibitors; 0.66% of 230,000 active; further: on the % scale 0 is the no-effect control and ±100 the full control effect; nearly all actives have a fitted effect of over 60% in size
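L3MBTL1 (50 nM) pre-complexed 30 min with biotinylated H3(1-15)K9me1 peptide (75 nM), then compounds added for 30 min at room temperature; AlphaScreen streptavidin donor/nickel chelate acceptor beads (10 ug/mL final) read after 30 min dark incubation.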
HP1b binding inh: blocks HP1-beta chromodomain binding to methylated histone tails | AID 540317 | 0.56% of 390,000 active | P83916 | AlphaScreen HP1-beta / biotin-H3K9me3 peptide binding | Potency, µM (top dose mostly 114 µM), inactives show top-dose activity change, negative = inhibition, most hits filed as inhibitors; further: nearly all actives have a fitted effect of over 70% in size
Target sequence (P83916 whole entry, looked up): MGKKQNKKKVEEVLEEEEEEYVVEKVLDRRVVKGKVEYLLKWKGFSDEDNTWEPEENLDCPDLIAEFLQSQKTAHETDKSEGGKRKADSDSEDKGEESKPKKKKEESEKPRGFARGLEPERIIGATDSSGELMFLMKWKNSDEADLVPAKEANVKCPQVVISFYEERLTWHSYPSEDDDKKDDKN
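AlphaScreen: HP1-beta (50 nM) preformed 30 min with biotin-H3(1-18)K9me3 peptide (50 nM) in PBS pH 7.4, 0.01% Tween-20. Compound added for 30 min at RT, then streptavidin donor/nickel chelate acceptor beads (10 ug/mL) for 30 min.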
* marks the source's active call; other numbers are inactive results; ? = inconclusive; . = no result shown; ! = repeats disagree; [ ] = another dose, or the depositor's remark. The call rests on the fitted dose curve; in most records, active means well fitted curve in the direction sought with a large enough effect; inconclusive means small, poorly fitted or top-dose-only effect, or another doubt; inactive means no such curve, though single readings can be large; an effect the other way counts as inactive or inconclusive. Potency means the concentration at half of the fitted maximal effect.

SMILES | JMJD2A Tudor inh | Sfp PPTase inh | BAZ2B block | G9a block | L3MBTL1 block | HP1b binding inh
CC1CN(CCCCOc2ccc(Cl)c3ccccc23)CC(C)O1 (stereo not given) | 11µM* | 79µM* | ? | . | 38% | -33%
COc1ccc(C(=O)c2c(C)c3ccccc3n2CC(O)CNC(C)C)cc1 (stereo not given) | -26% | 32µM* | -9% | 45µM* | 19% | 1%
CNC(=O)COC(=O)/C=C/c1c(C)nn(-c2ccccc2)c1C | 6% | 13% | 8% | 50µM* | 10% | 13%
CC(C)(C)c1cc[n+](-c2nc([O-])sc2C=O)cc1 | -18% | 25% | 4% | 12% | 3% | 8%
CCC(C)c1ccc(NC(=O)CN(C)CC(=O)Nc2cccc(OC)c2)cc1 (stereo not given) | 5% | -31% | 50µM* | 50µM* | . | 35%
CN1CCN(C(=S)C(=O)NCc2ccccc2)CC1 | -21% | 5% | -9% | 6% | -4% | 18%
CCCSc1cc(N2CCN(C)CC2)nc(-c2ccc(OC)cc2)n1 | ? | -11% | 50µM* | 50µM* | . | -25%
CCOC(=O)C1C(c2ccc3c(c2)OCO3)NC(=O)NC1(O)C(F)(F)F (stereo not given) | 18µM* | -5% | 12% | -4%[2.33 µM] | . | -4%
O=C(NCC(c1cccnc1)N1CCc2ccccc21)c1ccc(F)c(F)c1 (stereo not given) | -11% | . | 0% | 3%[59 µM] | . | 29%
CN(C)CCCN(C(=O)COc1ccccc1)c1nc2cc3c(cc2s1)OCO3 | -15% | -18% | -33% | 50µM* | . | 9%
O=[N+]([O-])c1ccc(CN2CCN(c3ccc(F)cc3)CC2)o1 | 11µM* | -44% | ? | ? | -9% | ?
COc1cc(/C=N/NC(=O)CCn2cnc(-c3ccccc3)c2-c2ccccc2)ccc1O | 56µM* | -13% | 45µM* | 45µM* | -4% | ?
COC(=O)C1=CN(Cc2ccc(OC)cc2)C=C(C(=O)OC)C1c1cccs1 | 72% | ? | 56% | . | 170% | 104%
O=S(=O)(Nc1ccc(O)c2ccccc12)c1ccc(Br)cc1 | . | -18% | 45µM* | 40µM* | . | .
COc1cccc(C2CC(=O)Nc3c2c(=O)[nH]c2ncnn32)c1OC (stereo not given) | -9% | . | -2% | ? | . | 15%
Cc1ccc(-c2ccccc2NC(=O)CCl)o1 | -32% | 20% | ? | -40% | -12% | -3%
CCOC(=O)c1cccc(NC(=O)CCCn2c(C)c3cnn(-c4ccccc4)c(=O)c3c2C)c1 | ? | . | -30% | -25%[59 µM] | . | -9%
COc1ccc(C(NC(=O)c2ccco2)c2ccc(OC)c(OC)c2)cc1 (stereo not given) | -11% | 4% | 3% | 4%[12.7 µM] | 14%[11.4 µM] | 4%
Cc1ccc(C(=O)O/N=C\c2ccc(N3CCOCC3)c([N+](=O)[O-])c2)cc1 | -5% | 9% | -25%[57.1 µM] | 25% | -2% | ?
Cc1ccc(S(=O)(=O)N2CCc3nc(-c4ccccc4)c4c(c3C2)CO[C@@H](C)C4)cc1 | . | -5% | . | . | . | .
CC(C(=O)Nc1ccc(C(=O)O)c(O)c1)N1C(=O)/C(=C\c2ccco2)SC1=S (stereo not given) | 7% | 50µM* | 28µM* | 14µM* | . | 21%
COc1ccc(C(=O)N2CCN(c3ccc(C)c(C)c3)CC2)cc1OC | -20% | 4% | 3% | -28% | 6% | 26%
O=C(OCC#CCSc1nnc(-c2cccc3ccccc23)s1)c1cccs1 | . | . | 1% | 5%[12.7 µM] | -4% | .
COc1ccc(CCCc2n[nH]c(=S)o2)cc1C | -10% | 21% | -23% | 8.9µM* | . | 51%
CCN(CC)c1ccc(NS(=O)(=O)c2cc3[nH]c(=O)c(=O)[nH]c3cc2C)c(C)c1 | 45µM* | . | 50µM* | 14µM* | . | -29%
CCOCCCn1c(=O)c2ccccc2n2c(=S)[nH]nc12 | 4µM* | -19% | -24% | 10µM* | . | -13%
CCc1ccccc1NC(=O)c1cnn2c(C(F)(F)F)cc(-c3ccc(OC)c(OC)c3)nc12 | -18% | . | -10% | -43%[59 µM] | . | 30%
Cc1cccc(-c2noc(-c3ccc(NCc4cccnc4)c([N+](=O)[O-])c3)n2)c1 | -11% | . | -7% | -8%[59 µM] | . | 9%
